± gives the standard deviation.
System: MILI (PIWIL2) piRISC loaded with L1MC piRNA (26 nt)
Test: pre-steady-state target cleavage rate (min^-1); guide: L1MC piRNA 5'p-UAACUAAAUACUAUGCAAGCUGUAGG; MIWI and MILI are mouse PIWI proteins and EfPiwi is from a freshwater sponge; tags in brackets are library labels; higher = faster piRNA-guided slicing of the target
Conditions: auxiliary factor: 500 nM mouse GTSF1
Method in brief: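 A transcribed, DNA-blocked target RNA library (0.1 nM) and 1 nM active affinity-purified piRISC bearing one synthetic guide were incubated in HEPES–potassium acetate buffer at 33 °C for 0–8 or 0–960 min, either with or without 500 nM GTSF1 partner protein. Uncleaved targets were sequenced, normalised to depth and to weakly complementary targets, and pooled over three trials, with k3 capped at 0.0001 min^-1. The pre-steady-state cleavage rate was derived with a burst-and-steady-state fit.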

Compared with UCCUGCUACAGCUUGGAUAGUAUUUAGUUA, UCCUGGAUGUGAUUGCAUAGUAUUUAGUUA is lower in “pre-steady-state target cleavage rate” value: 0.296 ± 0.017 for the first, 0.115 ± 0.015 for the second.

Going from UCCUGGUACAGGUUGGAUAGUAUUUAGUUA to UCCUGGUUCAGCUUGGAUAGUAUUUAGUUA, the “pre-steady-state target cleavage rate” value falls from 0.303 ± 0.043 to 0.191 ± 0.022.

First: UCCUCCUUCAGCUUGCAUAGUAUUAAGUUA
Second: UCCUCCUACAGCUUGCAUAGUAUUUCGUUA
The “pre-steady-state target cleavage rate” value of the first is lower: 0.155 ± 0.022 for the first, 0.243 ± 0.043 for the second.

Going from UCCUGGAUGUCCUUACAUAGUAUUUAGUUA to UCCUCCUUCAGCUUGCAUAGUAUUUAGUUA, the “pre-steady-state target cleavage rate” value rises from 0.0839 ± 0.012 to 0.297 ± 0.019.

UCCUGGAUGCGCUUGCAUAGUAUUUAGUUA and UCCUCCUUCAGCAUGCAUAGUAUUUAGUUA are within error of each other in “pre-steady-state target cleavage rate” value: 0.239 ± 0.016 for the first, 0.265 ± 0.017 for the second.

Compared with UCCUCCUACGAGCUUGCAUAGUAUUUAGUUA, UCCUCCUUCAGCUUGCAUAGUAUAUAGUUA is higher in “pre-steady-state target cleavage rate” value: 0.163 ± 0.018 for the first, 0.216 ± 0.022 for the second.

First: UCCUGGAACAGCUUUGCAUAGUAUUUAGUUA
Second: UCCUGGAACAGCUUGUCAUAGUAUUUAGUUA
The “pre-steady-state target cleavage rate” value of the first is higher: 0.248 ± 0.016 for the first, 0.2 ± 0.014 for the second.

UCCUCCUACACCUUGCUUAGUAUUUAGUUA and UCCUGCUACACCUUGCAUAGUAUUUAGUUA are within error of each other in “pre-steady-state target cleavage rate” value: 0.193 ± 0.022 for the first, 0.214 ± 0.018 for the second.

Compared with UCCUGCUACAGCUUGACAUAGUAUUUAGUUA, UCCUGGAUCAGCAUGCUUAGUAUUUAGUUA is lower in “pre-steady-state target cleavage rate” value: 0.226 ± 0.018 for the first, 0.189 ± 0.019 for the second.

First: UCCUGCUACAGCAUGCAUAGUAUUUUGUUA
Second: UCCUGGAACAGCAUUGCAUAGUAUUUAGUUA
The “pre-steady-state target cleavage rate” value of the first is lower: 0.167 ± 0.029 for the first, 0.233 ± 0.024 for the second.

UCCUGCAACAGGUUGCAUAGUAUUUAGUUA and UCCUGGUACAGCAUGCAUAGUAUUUAGUUA are within error of each other in “pre-steady-state target cleavage rate” value: 0.248 ± 0.022 for the first, 0.268 ± 0.02 for the second.

Going from UCCUCCAACUGCUUGCAUAGUAUUUAGUUA to “UCCUGCUACAGCUUGCAUAGUAUUUAGUUU [g2:g25:cont:t1U]”, the “pre-steady-state target cleavage rate” value rises from 0.256 ± 0.017 to 0.315 ± 0.022.

UCCUGGAUCAGCUUGCAUAGUAUUUAGUAA and UCCUCCUACACCUUGCAUAGUAUUUAGUAA are within error of each other in “pre-steady-state target cleavage rate” value: 0.24 ± 0.016 for the first, 0.226 ± 0.037 for the second.

Compared with UCCUGCUACAGCUCUGCAUAGUAUUUAGUUA, UCCUGGAUGUGCCUGCAUAGUAUUUAGUUA is lower in “pre-steady-state target cleavage rate” value: 0.25 ± 0.016 for the first, 0.0999 ± 0.015 for the second.

UCCUGGAUCAGCUUGCAUAGUAUUUGAGUUA and UCCUGCUACAGCUUGCAUAGUAUUUGGUUA are within error of each other in “pre-steady-state target cleavage rate” value: 0.222 ± 0.036 for the first, 0.27 ± 0.029 for the second.

Going from UCCUGGAUGAGCGUGCAUAGUAUUUAGUUA to UCCUCCUACAGCUUGGAUAGUAAUUAGUUA, the “pre-steady-state target cleavage rate” value rises from 0.186 ± 0.018 to 0.25 ± 0.024.

First: UCCUGCUACAGCUUGCAUAGUAAUUUAGUUA
Second: UCCUGGAUGAGCCUUGCAUAGUAUUUAGUUA
The “pre-steady-state target cleavage rate” value of the first is higher: 0.233 ± 0.023 for the first, 0.16 ± 0.02 for the second.

Going from UCCUCCAACAGCUUGCAUAGUUUUUAGUUA to UCCUCCAACACCUUGCAUAGUAUUUAGUUA, the “pre-steady-state target cleavage rate” value rises from 0.0522 ± 0.0087 to 0.192 ± 0.022.

Going from UCCUGGAACAGCGUUGCAUAGUAUUUAGUUA to UCCUGGAUCAGCUUGCAUAGUAAUUAGUAA, the “pre-steady-state target cleavage rate” value falls from 0.203 ± 0.017 to 0.0974 ± 0.021.

Compared with UCCUGGAUAAGCUUGCAUAGUAUUUAGUUA, UCCUGGAAGAGCUUGCAUAGUAUUUAGAUA is lower in “pre-steady-state target cleavage rate” value: 0.276 ± 0.017 for the first, 0.182 ± 0.034 for the second.

Same assay, conditions: auxiliary factor: none (no GTSF1)

UCCUGCUACAGCUUGGAUAGUAUUUAGUUA and UCCUGGAUGUGAUUGCAUAGUAUUUAGUUA are within error of each other in “pre-steady-state target cleavage rate” value: 0.0119 ± 0.0026 for the first, 0.00851 ± 0.0026 for the second.

UCCUGGUACAGGUUGGAUAGUAUUUAGUUA and UCCUGGUUCAGCUUGGAUAGUAUUUAGUUA are within error of each other in “pre-steady-state target cleavage rate” value: 0.00912 ± 0.0032 for the first, 0.013 ± 0.0035 for the second.

UCCUCCUUCAGCUUGCAUAGUAUUAAGUUA and UCCUCCUACAGCUUGCAUAGUAUUUCGUUA are within error of each other in “pre-steady-state target cleavage rate” value: 0.00246 ± 0.0023 for the first, 0.0033 ± 0.0031 for the second.

UCCUGGAUGUCCUUACAUAGUAUUUAGUUA and UCCUCCUUCAGCUUGCAUAGUAUUUAGUUA are within error of each other in “pre-steady-state target cleavage rate” value: 0.00844 ± 0.002 for the first, 0.0116 ± 0.0026 for the second.

UCCUGGAUGCGCUUGCAUAGUAUUUAGUUA and UCCUCCUUCAGCAUGCAUAGUAUUUAGUUA are within error of each other in “pre-steady-state target cleavage rate” value: 0.0108 ± 0.0028 for the first, 0.00701 ± 0.0018 for the second.

UCCUCCUACGAGCUUGCAUAGUAUUUAGUUA and UCCUCCUUCAGCUUGCAUAGUAUAUAGUUA are within error of each other in “pre-steady-state target cleavage rate” value: 0.00585 ± 0.0022 for the first, 0.00364 ± 0.0025 for the second.

UCCUGGAACAGCUUUGCAUAGUAUUUAGUUA and UCCUGGAACAGCUUGUCAUAGUAUUUAGUUA are within error of each other in “pre-steady-state target cleavage rate” value: 0.00711 ± 0.0027 for the first, 0.00365 ± 0.0033 for the second.

UCCUCCUACACCUUGCUUAGUAUUUAGUUA and UCCUGCUACACCUUGCAUAGUAUUUAGUUA are within error of each other in “pre-steady-state target cleavage rate” value: 0.00665 ± 0.0019 for the first, 0.0087 ± 0.0022 for the second.

UCCUGCUACAGCUUGACAUAGUAUUUAGUUA and UCCUGGAUCAGCAUGCUUAGUAUUUAGUUA are within error of each other in “pre-steady-state target cleavage rate” value: 0.00448 ± 0.0026 for the first, 0.00777 ± 0.0024 for the second.

UCCUGCUACAGCAUGCAUAGUAUUUUGUUA and UCCUGGAACAGCAUUGCAUAGUAUUUAGUUA are within error of each other in “pre-steady-state target cleavage rate” value: 0.00333 ± 0.0032 for the first, 0.00862 ± 0.0022 for the second.

First: UCCUGCAACAGGUUGCAUAGUAUUUAGUUA
Second: UCCUGGUACAGCAUGCAUAGUAUUUAGUUA
The “pre-steady-state target cleavage rate” value of the first is lower: 0.00771 ± 0.0033 for the first, 0.0158 ± 0.004 for the second.

First: UCCUCCAACUGCUUGCAUAGUAUUUAGUUA
Second: UCCUGCUACAGCUUGCAUAGUAUUUAGUUU [g2:g25:cont:t1U]
The “pre-steady-state target cleavage rate” value of the first is lower: 0.00659 ± 0.0019 for the first, 0.0127 ± 0.0035 for the second.

UCCUGGAUCAGCUUGCAUAGUAUUUAGUAA and UCCUCCUACACCUUGCAUAGUAUUUAGUAA are within error of each other in “pre-steady-state target cleavage rate” value: 0.00751 ± 0.0025 for the first, 0.0033 ± 0.0026 for the second.

UCCUGCUACAGCUCUGCAUAGUAUUUAGUUA and UCCUGGAUGUGCCUGCAUAGUAUUUAGUUA are within error of each other in “pre-steady-state target cleavage rate” value: 0.00983 ± 0.0027 for the first, 0.00951 ± 0.003 for the second.

UCCUGGAUCAGCUUGCAUAGUAUUUGAGUUA and UCCUGCUACAGCUUGCAUAGUAUUUGGUUA are within error of each other in “pre-steady-state target cleavage rate” value: 0.00502 ± 0.0022 for the first, 0.00697 ± 0.0023 for the second.

First: UCCUGGAUGAGCGUGCAUAGUAUUUAGUUA
Second: UCCUCCUACAGCUUGGAUAGUAAUUAGUUA
The “pre-steady-state target cleavage rate” value of the first is higher: 0.0113 ± 0.003 for the first, 0.00499 ± 0.0021 for the second.

UCCUGCUACAGCUUGCAUAGUAAUUUAGUUA and UCCUGGAUGAGCCUUGCAUAGUAUUUAGUUA are within error of each other in “pre-steady-state target cleavage rate” value: 0.00525 ± 0.0024 for the first, 0.0071 ± 0.0027 for the second.

UCCUCCAACAGCUUGCAUAGUUUUUAGUUA and UCCUCCAACACCUUGCAUAGUAUUUAGUUA are within error of each other in “pre-steady-state target cleavage rate” value: 0.00502 ± 0.0021 for the first, 0.00554 ± 0.0024 for the second.

Going from UCCUGGAACAGCGUUGCAUAGUAUUUAGUUA to UCCUGGAUCAGCUUGCAUAGUAAUUAGUAA, the “pre-steady-state target cleavage rate” value falls from 0.0103 ± 0.0025 to 0.00485 ± 0.0021.

Compared with UCCUGGAUAAGCUUGCAUAGUAUUUAGUUA, UCCUGGAAGAGCUUGCAUAGUAUUUAGAUA is lower in “pre-steady-state target cleavage rate” value: 0.0122 ± 0.0029 for the first, 0.00463 ± 0.0025 for the second.

Reference: the supplement of paper PMC10338343
